Measurements: article PMC7819943, “Rice protein-binding microarrays: a tool to detect cis-acting elements near promoter regions in rice”
Whole data set: some 39,000 sequences, median “fluorescence intensity (a.u.)” near 4,300, cut for the highest 2% near 39,000. This excerpt belongs to a sample that is enriched for the highest values.

Biological target: T1, OsSMF1 (Oryza sativa, UniProt Q6ZLB0 1-436)
T1 sequence: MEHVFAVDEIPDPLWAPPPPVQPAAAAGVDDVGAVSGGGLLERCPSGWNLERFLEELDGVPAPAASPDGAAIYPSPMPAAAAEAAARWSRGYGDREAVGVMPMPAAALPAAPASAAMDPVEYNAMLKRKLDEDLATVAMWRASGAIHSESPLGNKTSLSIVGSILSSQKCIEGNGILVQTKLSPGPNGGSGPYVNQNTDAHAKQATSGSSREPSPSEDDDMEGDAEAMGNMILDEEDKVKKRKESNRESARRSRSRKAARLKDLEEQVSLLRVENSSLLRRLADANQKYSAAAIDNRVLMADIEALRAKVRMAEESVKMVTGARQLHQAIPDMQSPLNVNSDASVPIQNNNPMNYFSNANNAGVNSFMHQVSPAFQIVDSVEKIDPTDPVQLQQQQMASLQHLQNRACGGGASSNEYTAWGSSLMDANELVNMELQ
Experiment: protein-binding microarray (RPBM); PBS, 2% BSA, 51.3 ng/ul salmon testes DNA, 50 uM zinc acetate, 200 nM TF, 25 C, 1 h; high values mean tight binding
Settings: protein: recombinant; tags: N-terminal polyhistidine and DsRed monomer fusion (pET32a); chain copies: 2; label: CyDye5-dUTP incorporated in the synthesized complementary strand; 3' TTTTT single-stranded linker to array surface; dsDNA, one strand shown
Outline: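 Per-feature fluorescence intensity (arbitrary units), read on an Axon 4000B scanner, is the binding signal. Transcription factors carrying an N-terminal polyhistidine tag and DsRed fusion were expressed in E. coli BL21-CodonPlus and purified on Ni–NTA. A custom Agilent array, made double-stranded by primer extension with Cy5-dUTP and blocked with 2% BSA, was incubated with 200 nM protein in PBS, 2% BSA, salmon testes DNA and 50 µM zinc acetate at 25 °C for 1 h and then washed.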

Point of comparison: “TAAGATCACCTATAGATATATCATTCCAAGTCATAGATTGCGGAGTCACCTAGTGCAG”, binding signal 6060 fluorescence intensity (a.u.). Against it:
- TCCATTTTGGACCGCTGACGAGGACGATAGGAGCGTGAGTCGGAGTCACCTAGTGCAG — lower, 4710 fluorescence intensity (a.u.)
- AGCTTGTGTACCCAGGAGATCTACATACTTCGCTACGTCACGGAGTCACCTAGTGCAG — lower, 4570 fluorescence intensity (a.u.)
- AGTATATCCTAAAGCGACACTTTACAGTCTCAAGGACATCCGGAGTCACCTAGTGCAG — higher, 11200 fluorescence intensity (a.u.)
- TGGAGGAAGTCAGTAGGATCCCACGTGTCATACTCACACCCGGAGTCACCTAGTGCAG — higher, 22200 fluorescence intensity (a.u.)
- ACTCCGGTCCAGGAAAATTATTCCTATAGTAATGTAATAACGGAGTCACCTAGTGCAG — higher, 42900 fluorescence intensity (a.u.)
- TATATAACCTAAAATGGAGGAAGTAGGAAATATGTAATTCCGGAGTCACCTAGTGCAG — lower, 4630 fluorescence intensity (a.u.)
- ATTTAACTGCATAGAAGTGTATAAGTAAAATAATTTATTCCGGAGTCACCTAGTGCAG — lower, 4320 fluorescence intensity (a.u.)
- GCCACACCCACACTGACACACATATACAAGCCAGAGAGATCGGAGTCACCTAGTGCAG — lower, 3280 fluorescence intensity (a.u.)
- GAAAGGAAGAGGTGGAGGAAGTGAGACCCACTGACTTGTGCGGAGTCACCTAGTGCAG — higher, 24500 fluorescence intensity (a.u.)
- TCCACCACACGTGTCTATATCGCTTCCTTCCATTCCATCACGGAGTCACCTAGTGCAG — higher, 7170 fluorescence intensity (a.u.)
- GACTTGTCCATGCATGCATGCATGACTTGTGTTCAGCCACCGGAGTCACCTAGTGCAG — lower, 3700 fluorescence intensity (a.u.)
- TTGTTGGTGTTTCCTCGTCCGCGTCGTCGGTTGCATTCTCCGGAGTCACCTAGTGCAG — lower, 3190 fluorescence intensity (a.u.)
- GTAATTACAGCTCATGATTTTCTCTCTCTCTCTCTCTCTACGGAGTCACCTAGTGCAG — higher, 19500 fluorescence intensity (a.u.)
- ACTTACACAGTAATTACACCTCACTTACACCCGCTTACACCGGAGTCACCTAGTGCAG — lower, 5410 fluorescence intensity (a.u.)
- CGAAATAAGTAATTTACAGGGCTTTCTCTCTCTCGCTCACCGGAGTCACCTAGTGCAG — higher, 64400 fluorescence intensity (a.u.)
- TGCTGATGTTGCTGCTAAAATTGCACCATTGTTGTGTAACCGGAGTCACCTAGTGCAG — higher, 40700 fluorescence intensity (a.u.)
- ACACGTGGGACCCACGTGGGTCCCATGCTGACTCAGCTGCCGGAGTCACCTAGTGCAG — higher, 28100 fluorescence intensity (a.u.)
- TTGTTAACTGCTGATGTGTGACCTGACTGTTAAAAGCTGCCGGAGTCACCTAGTGCAG — higher, 9170 fluorescence intensity (a.u.)
- GTGCATAAATTTATTAAAATAGAAAATTAATGCAGTGCCACGGAGTCACCTAGTGCAG — lower, 4660 fluorescence intensity (a.u.)
- AGCTGTGTTGCTAATTGTGGCATTGTGATGTGATGATCCCCGGAGTCACCTAGTGCAG — lower, 3160 fluorescence intensity (a.u.)
- ATAATGCTGACTGAACTGCCATGTGTACGCCACGTAGACCCGGAGTCACCTAGTGCAG — higher, 27600 fluorescence intensity (a.u.)
- AAATGCTGACTGGACTGCCACGTGTACGCCACGTAGACCACGGAGTCACCTAGTGCAG — higher, 45400 fluorescence intensity (a.u.)
- CACATAAATAATAATAAAATGTGGGACCCACGTGGGCCCCCGGAGTCACCTAGTGCAG — higher, 10400 fluorescence intensity (a.u.)
- GTCACATCATCATGCATTAATAAAATGCCACGTCATCATCCGGAGTCACCTAGTGCAG — higher, 50000 fluorescence intensity (a.u.)
- ATGTTGACTGGACTAGCACGTGTACGCCACGTAGACCAAACGGAGTCACCTAGTGCAG — lower, 4790 fluorescence intensity (a.u.)
- TAAATAATTGCCATTGCCATGCTGCCACGTGTCATGGGACCGGAGTCACCTAGTGCAG — higher, 49900 fluorescence intensity (a.u.)
- GGATCAAATTGCCACATATGCGCCACGTTAATGCCACATCCGGAGTCACCTAGTGCAG — higher, 8660 fluorescence intensity (a.u.)
- ACACTGTTCACCATGATCCACGTATATATGTGACGAAAATCGGAGTCACCTAGTGCAG — lower, 4560 fluorescence intensity (a.u.)
- TTGCGACGGCCATCCTCCGCGCGCGTGACACCAACGCCACCGGAGTCACCTAGTGCAG — lower, 4880 fluorescence intensity (a.u.)
- TTTCCCTGATAATAATAACCGACACGCGTAAGCTCTTGAACGGAGTCACCTAGTGCAG — lower, 3360 fluorescence intensity (a.u.)
- AGCATTTCCATCCACCACACGCGTACGTCCCCGTCACGCGCGGAGTCACCTAGTGCAG — higher, 7440 fluorescence intensity (a.u.)
- AAGTGCCTACCAAGCCAGCATCGTGTCATAGCCGGAGCATCGGAGTCACCTAGTGCAG — lower, 3730 fluorescence intensity (a.u.)
- ATTTGCGCTGATATATTATCTAACGTGACACGATTAATCCCGGAGTCACCTAGTGCAG — lower, 6030 fluorescence intensity (a.u.)
- GGGTCATTTGTCCCTTTCTGGAATGAAGTGCTTTGTAAAACGGAGTCACCTAGTGCAG — higher, 33100 fluorescence intensity (a.u.)
- TTTTAATCCGAGTTTCAGACCACGATGGCCATTTGTTTCGCGGAGTCACCTAGTGCAG — lower, 3460 fluorescence intensity (a.u.)
- TACCTTACCTGTACGGCAGGCATGCATGTTACTCCAGTAGCGGAGTCACCTAGTGCAG — higher, 39800 fluorescence intensity (a.u.)
- ACAGTACTTGGCTGTAGCGGGCATCTTGTCCTGGCATGTGCGGAGTCACCTAGTGCAG — lower, 3600 fluorescence intensity (a.u.)
- ACCTGTTGTACTTAGTTACGGCGACACGTTTGCATCAGGCCGGAGTCACCTAGTGCAG — higher, 6860 fluorescence intensity (a.u.)
- TGTGACCGGTTTTGATTAGTTAAGGGACGCCGGGTATCTGCGGAGTCACCTAGTGCAG — higher, 31600 fluorescence intensity (a.u.)
- AATCTGCACCGGTTTTGATAGTTAAGGGACTAATTGTATCCGGAGTCACCTAGTGCAG — higher, 41700 fluorescence intensity (a.u.)
- GCACCGGTTTTGATAGTTGAGGGACTTGTTGTATCTGGTTCGGAGTCACCTAGTGCAG — higher, 29200 fluorescence intensity (a.u.)
